Measurements: PubChem BioAssay (NCATS)
Inconclusive results are not listed. Calls of active or inactive are those of the source. Calls come from the whole dose curve; as a rule, active = well fitted curve in the direction sought with a large enough effect; inconclusive = small, poorly fitted or top-dose-only effect, or another doubt; inactive = no such curve, though single readings can be large; an effect the other way counts as inactive or inconclusive.

Tests used:
[1] = qHTS of pediatric cancer cell lines to identify multiple opportunities for drug repurposing: Primary screen for TC32 cells (AID 1347089); note: nearly all actives have a fitted effect of over 60% in size; note: potency is the fitted concentration of half-maximal effect
How it was run: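 A viability screen of TC32 cells was run over 48 h, with primary MIPE doses spanning 0.78 nM–46 µM and NPC doses 0.59 nM–46 µM. ATP luminescence (CellTiter-Glo) served as the read-out.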

[2] = qHTS of pediatric cancer cell lines to identify multiple opportunities for drug repurposing: Primary screen for NB1643 cells (AID 1347099); note: nearly all actives have a fitted effect of over 50% in size; note: potency is the fitted concentration of half-maximal effect
How it was run: (§1)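 CRCs from 8- or 11-point titrations (lowest final 0.59 nM NPC, 0.78 nM MIPE). Cell viability: CellTiter-Glo after 48 h incubation, 15 min room-temperature development, luminescence imaging.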

[3] = qHTS of pediatric cancer cell lines to identify multiple opportunities for drug repurposing: Primary screen for Rh18 cells (AID 1347102); note: nearly all actives have a fitted effect of over 65% in size; note: potency is the fitted concentration of half-maximal effect
How it was run: (§2)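 Viability after 48 h compound treatment at 37C, 500-1,000 cells/well, read as ATP luminescence with CellTiter-Glo. Primary screens used 11-point (MIPE, 0.78 nM-46 µM) or 8-point (NPC, 0.59 nM-46 µM) final concentrations; follow-up screens used 11-point dilutions.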

[4] = qHTS of pediatric cancer cell lines to identify multiple opportunities for drug repurposing: Primary screen for OHS-50 cells (AID 1347103); note: nearly all actives have a fitted effect of over 40% in size; note: potency is the fitted concentration of half-maximal effect
How it was run: (§3)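 Cells (500-1,000/well) rested 5 h, then received compounds for 48 h; metabolically active cells were measured by CellTiter-Glo luminescence. Final concentrations spanned up to 46 µM (MIPE, 11-point) or 0.59 nM-46 µM (NPC, 8-point) in primary screens, 11-point in follow-ups.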

[5] = qHTS of pediatric cancer cell lines to identify multiple opportunities for drug repurposing: Primary screen for MG 63 (6-TG R) cells (AID 1347105); note: nearly all actives have a fitted effect of over 50% in size; note: potency is the fitted concentration of half-maximal effect
How it was run: as §1

[6] = qHTS of pediatric cancer cell lines to identify multiple opportunities for drug repurposing: Primary screen for control Hh wild type fibroblast cells (AID 1347106);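 note: series mostly up to about 46 µM; a drop in luminescence marks cytotoxicity and a rise apparent proliferation; nearly all actives have a fitted effect of over 55% in size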
How it was run: as §2

[7] = qHTS of pediatric cancer cell lines to identify multiple opportunities for drug repurposing: Primary screen for Rh30 cells (AID 1347107); note: nearly all actives have a fitted effect of over 75% in size; note: potency is the fitted concentration of half-maximal effect
How it was run: as §2

[8] = qHTS of pediatric cancer cell lines to identify multiple opportunities for drug repurposing: Primary screen for Rh41 cells (AID 1347108); note: nearly all actives have a fitted effect of over 70% in size; note: potency is the fitted concentration of half-maximal effect
How it was run: as §1

[9] = qHTS of pediatric cancer cell lines to identify multiple opportunities for drug repurposing: Primary screen for DAOY cells (AID 1347090); note: potency is the fitted concentration of half-maximal effect; nearly all actives have a fitted effect of over 55% in size
How it was run: (§4)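 Viability measured as metabolically active cells via CellTiter-Glo luminescence following 48 hours of compound exposure, 11-point dilutions in confirmatory testing. 500-1,000 cells/well plated 5 hours before dosing; controls were DMSO and 2.3 µM bortezomib.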

[10] = qHTS of pediatric cancer cell lines to identify multiple opportunities for drug repurposing: Primary screen for SJ-GBM2 cells (AID 1347091); note: potency is the fitted concentration of half-maximal effect
How it was run: as §4

[11] = qHTS of pediatric cancer cell lines to identify multiple opportunities for drug repurposing: Primary screen for A673 cells (AID 1347092); note: potency is the fitted concentration of half-maximal effect; nearly all actives have a fitted effect of over 45% in size
How it was run: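 Titration-based qHTS on A673 cells: MIPE compounds spanned 11 points (0.78 nM to 46 µM final), NPC compounds 8 points (0.59 nM to 46 µM final). Viability after 48 h was measured by ATP luminescence.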

[12] = qHTS of pediatric cancer cell lines to identify multiple opportunities for drug repurposing: Primary screen for SK-N-MC cells (AID 1347093); note: potency is the fitted concentration of half-maximal effect
How it was run: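 Metabolically active cells were quantified by ATP-dependent luminescence (CellTiter-Glo, 15 min at room temperature) following 48 h treatment. Cells had been plated at 500-1,000 per well and settled for 5 h beforehand.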

[13] = qHTS of pediatric cancer cell lines to identify multiple opportunities for drug repurposing: Primary screen for BT-37 cells (AID 1347094); note: potency is the fitted concentration of half-maximal effect
How it was run: as §1

[14] = qHTS of pediatric cancer cell lines to identify multiple opportunities for drug repurposing: Primary screen for NB-EBc1 cells (AID 1347095); note: potency is the fitted concentration of half-maximal effect
How it was run: as §1

[15] = qHTS of pediatric cancer cell lines to identify multiple opportunities for drug repurposing: Primary screen for Saos-2 cells (AID 1347097); note: nearly all actives have a fitted effect of over 40% in size; note: potency is the fitted concentration of half-maximal effect
How it was run: as §1

[16] = qHTS of pediatric cancer cell lines to identify multiple opportunities for drug repurposing: Primary screen for SK-N-SH cells (AID 1347098); note: nearly all actives have a fitted effect of over 65% in size; note: potency is the fitted concentration of half-maximal effect
How it was run: as §3

[17] = qHTS of pediatric cancer cell lines to identify multiple opportunities for drug repurposing: Primary screen for LAN-5 cells (AID 1347100); note: potency is the fitted concentration of half-maximal effect
How it was run: as §2

[18] = qHTS of pediatric cancer cell lines to identify multiple opportunities for drug repurposing: Primary screen for BT-12 cells (AID 1347101); note: nearly all actives have a fitted effect of over 25% in size; note: potency is the fitted concentration of half-maximal effect
How it was run: as §3

[19] = qHTS of pediatric cancer cell lines to identify multiple opportunities for drug repurposing: Primary screen for RD cells (AID 1347104); note: nearly all actives have a fitted effect of over 55% in size; note: potency is the fitted concentration of half-maximal effect
How it was run: as §1

[20] = qHTS of pediatric cancer cell lines to identify multiple opportunities for drug repurposing: Primary screen for U-2 OS cells (AID 1347096); note: nearly all actives have a fitted effect of over 50% in size; note: potency is the fitted concentration of half-maximal effect
How it was run: as §2

For `C[C@](O)(COc1ccc(C#N)cc1)C(=O)Nc1ccc(C#N)c(C(F)(F)F)c1`, the Potency [1] was “inactive”, the Potency [2] was 23.5 µM (active) and the Potency [3] was “inactive”. For the same compound, the Potency [4] was 27.3 µM (active), the Potency [5] was “inactive” and the Potency [6] was “inactive”. The Potency [7] was “inactive” and the Potency [8] was “inactive”.

For `COc1ccc2c(c[n+](C)c3c4cc5c(cc4ccc23)OCO5)c1OC`, the Potency [9] was 23.5 µM (active), the Potency [10] was 11.8 µM (active) and the Potency [11] was 3.72 µM (active). For the same compound, the Potency [12] was 5.9 µM (active), the Potency [13] was 17.2 µM (active) and the Potency [14] was 5.26 µM (active). The Potency [15] was 9.35 µM (active), the Potency [16] was 12.1 µM (active) and the Potency [2] was 7.43 µM (active). The Potency [17] was 8.33 µM (active), the Potency [18] was 24.3 µM (active) and the Potency [3] was 8.33 µM (active). The Potency [4] was 8.63 µM (active), the Potency [19] was 10.5 µM (active) and the Potency [7] was 20.9 µM (active). The Potency [8] was 10.5 µM (active).

In the case of `C=C[C@@H]1CN2CCC1C[C@@H]2[C@@H](O)c1ccnc2ccccc12` (stereo partly specified), the Potency [1] is reported as “inactive”, the Potency [11] is reported as 18.7 µM (active) and the Potency [15] is reported as 26.4 µM (active). For the same compound, the Potency [2] was 10.5 µM (active), the Potency [4] was 30.6 µM (active) and the Potency [19] was 29.6 µM (active). The Potency [5] was “inactive” and the Potency [6] was “inactive”.

In the case of `COc1nn(CSP(=S)(OC)OC)c(=O)s1`, the Potency [1] is reported as “inactive” and the Potency [6] is reported as “inactive”.

With `CC=C(C)C(=O)O[C@H]1C(C)=C2[C@@H]3OC(=O)[C@@](C)(O)[C@@]3(O)[C@@H](OC(=O)CCC)C[C@](C)(OC(C)=O)[C@@H]2[C@@H]1OC(=O)CCCCCCC` the Potency [9] was 0.469 µM (active), the Potency [10] was 0.0418 µM (active) and the Potency [11] was 0.0235 µM (active). The Potency [13] was 0.0172 µM (active), the Potency [14] was 0.118 µM (active) and the Potency [20] was 0.296 µM (active). For the same compound, the Potency [15] was 0.0743 µM (active), the Potency [2] was 0.0662 µM (active) and the Potency [17] was 0.0418 µM (active). For the same compound, the Potency [18] was 0.0485 µM (active), the Potency [3] was 0.0132 µM (active) and the Potency [4] was 0.0172 µM (active). For the same compound, the Potency [19] was 0.0209 µM (active), the Potency [5] was 0.118 µM (active) and the Potency [7] was 1.32 µM (active). The Potency [8] was 0.209 µM (active).

For `Cc1c(N)nc([C@H](CC(N)=O)NC[C@@H](N)C(N)=O)nc1C(=O)N[C@H](C(=O)N[C@@H](C)[C@H](O)[C@@H](C)C(=O)N[C@@H](C(=O)NCCc1nc(-c2nc(C(=O)NCCC[S+](C)C)cs2)cs1)[C@@H](C)O)C(O[C@H]1O[C@H](CO)[C@H](O)[C@@H](O)[C@@H]1O[C@H]1O[C@H](CO)[C@@H](O)[C@H](OC(N)=O)[C@H]1O)c1cnc[nH]1` (stereo partly specified), the Potency [1] was 4.15 µM (active), the Potency [10] was 1.48 µM (active) and the Potency [12] was 0.833 µM (active). The Potency [13] was 1.37 µM (active), the Potency [14] was 1.32 µM (active) and the Potency [20] was “inactive”. For the same compound, the Potency [15] was 1.66 µM (active), the Potency [16] was “inactive” and the Potency [2] was 1.66 µM (active). The Potency [17] was 0.526 µM (active), the Potency [3] was “inactive” and the Potency [4] was 1.72 µM (active). The Potency [5] was 0.59 µM (active), the Potency [7] was “inactive” and the Potency [8] was “inactive”.

With `CCCCCCCCCCCCCCCC[N+](C)(C)C` the Potency [9] was 13.3 µM (active), the Potency [11] was 4.22 µM (active) and the Potency [12] was 5.31 µM (active). For the same compound, the Potency [13] was 15.5 µM (active), the Potency [16] was 17.2 µM (active) and the Potency [17] was 23.7 µM (active). The Potency [18] was 7.77 µM (active), the Potency [3] was 5.31 µM (active) and the Potency [4] was 3.89 µM (active). The Potency [19] was 13.3 µM (active) and the Potency [5] was 21.1 µM (active).

In the case of `CCN1CCN(C(=O)Cc2ccc(Nc3ncc(F)c(Nc4ccc(C(=O)Nc5ccccc5Cl)cc4)n3)cc2)CC1`, the Potency [9] is reported as 3.72 µM (active), the Potency [10] is reported as 2.35 µM (active) and the Potency [11] is reported as 2.96 µM (active). The Potency [13] was 12.2 µM (active), the Potency [14] was 5.26 µM (active) and the Potency [20] was 7.43 µM (active). The Potency [15] was 4.69 µM (active), the Potency [2] was 5.9 µM (active) and the Potency [17] was 0.469 µM (active). For the same compound, the Potency [18] was 19.3 µM (active), the Potency [3] was 8.33 µM (active) and the Potency [4] was 4.32 µM (active). For the same compound, the Potency [19] was 13.2 µM (active), the Potency [5] was 9.35 µM (active) and the Potency [6] was “inactive”. For the same compound, the Potency [7] was 23.5 µM (active) and the Potency [8] was 18.7 µM (active).

For `CO/C=C(/C(=O)OC)c1ccccc1Oc1cc(Oc2ccccc2C#N)ncn1`, the Potency [9] was 9.69 µM (active), the Potency [12] was 17.2 µM (active) and the Potency [14] was 27.3 µM (active). The Potency [17] was 21.7 µM (active), the Potency [18] was 8.93 µM (active) and the Potency [4] was 14.2 µM (active). The Potency [6] was “inactive”.

For `CCc1c(C(=O)C(N)=O)c2c(OCC(=O)O)cccc2n1Cc1ccccc1`, the Potency [1] was “inactive”, the Potency [10] was “inactive” and the Potency [13] was “inactive”. The Potency [14] was “inactive”, the Potency [20] was “inactive” and the Potency [15] was “inactive”. For the same compound, the Potency [16] was “inactive”, the Potency [2] was “inactive” and the Potency [17] was “inactive”. The Potency [18] was “inactive”, the Potency [3] was “inactive” and the Potency [4] was “inactive”. For the same compound, the Potency [19] was “inactive”, the Potency [6] was “inactive” and the Potency [7] was “inactive”. The Potency [8] was “inactive”.

For `CCNC(=O)CC1N=C(c2ccc(Cl)cc2)c2cc(OC)ccc2-n2c(C)nnc21` (stereo unspecified), the Potency [1] was “inactive”, the Potency [11] was 2.96 µM (active) and the Potency [12] was 2.96 µM (active). The Potency [14] was 20.9 µM (active), the Potency [20] was “inactive” and the Potency [16] was 15.2 µM (active). The Potency [2] was 14.8 µM (active), the Potency [17] was 10.5 µM (active) and the Potency [4] was 21.7 µM (active). The Potency [19] was 5.9 µM (active) and the Potency [6] was “inactive”.

With `COC1=C[C@@H]2[C@@H]3Cc4ccc(OC)c(O)c4[C@]2(CCN3C)CC1=O` the Potency [1] was “inactive”, the Potency [11] was 1.48 µM (active) and the Potency [12] was 13.2 µM (active). The Potency [14] was 20.9 µM (active), the Potency [20] was “inactive” and the Potency [15] was “inactive”. The Potency [16] was 6.07 µM (active), the Potency [2] was 5.9 µM (active) and the Potency [18] was “inactive”. The Potency [3] was “inactive”, the Potency [4] was “inactive” and the Potency [8] was 3.72 µM (active).

In the case of `O=C1C=CC[C@@H]2[C@H]3CCCN4CCC[C@@H](CN12)[C@@H]34`, the Potency [20] is reported as “inactive”, the Potency [15] is reported as “inactive” and the Potency [6] is reported as “inactive”.

For `CCNC(=O)C[C@@H]1N=C(c2ccc(Cl)cc2)c2cc(OC)ccc2-n2c(C)nnc21`, the Potency [9] was 5.9 µM (active), the Potency [10] was 5.9 µM (active) and the Potency [11] was 0.59 µM (active). For the same compound, the Potency [12] was 1.32 µM (active), the Potency [13] was 7.69 µM (active) and the Potency [14] was 10.5 µM (active). For the same compound, the Potency [15] was 4.69 µM (active), the Potency [2] was 1.05 µM (active) and the Potency [17] was 2.35 µM (active). The Potency [4] was 1.53 µM (active), the Potency [19] was 1.18 µM (active) and the Potency [5] was 0.469 µM (active). The Potency [6] was “inactive” and the Potency [8] was 5.9 µM (active).
